Reference: PubChem BioAssay (NCATS)
Results filed as inconclusive are left out. A call without a number means that no potency is given here. The source made the active and inactive calls. Unless noted, calls follow the shape of the dose curve; as a rule, active = well fitted curve in the direction sought with a large enough effect; inconclusive = small, poorly fitted or top-dose-only effect, or another doubt; inactive = no such curve, though single readings can be large; an effect the other way counts as inactive or inconclusive.

Experiments:
[1] = NS1 protein of Zika virus - qHTS assay to identify small molecule inhibitors in human HEK 293 cells (AID 1347053); also: series mostly up to about 46 µM; nearly all actives have a fitted effect of over 55% in size
Summary of the method: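 Read-out is a two-antibody TR-FRET for ZIKV NS1, normalized between uninfected cells and infected cells. Compound added 1 h before MR766 infection at MOI 0.5; human HEK 293 cells incubated 24 h, 37 C.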

[2] = qHTS for Inhibitors of the Functional Ribonucleoprotein Complex (vRNP) of Lassa (LASV) Arenavirus: LASV Primary Screen - GLuc reporter signal (AID 1347082; calls by dose curve; tested in HEK293 reporter line; also: series mostly up to about 57 µM; nearly all actives have a fitted effect of over 60% in size)
[3] = qHTS for Inhibitors of the Functional Ribonucleoprotein Complex (vRNP) of Lassa (LASV) Arenavirus: Viability assay - alamar blue signal for LASV Primary Screen (AID 1347083; calls by dose curve; tested in HEK293 reporter line; also: series mostly up to about 57 µM; nearly all actives have a fitted effect of over 80% in size)
[4] = qHTS for Inhibitors of the Functional Ribonucleoprotein Complex (vRNP) of Lymphocytic Choriomeningitis Arenaviruses (LCMV): Viability assay - alamar blue signal for LCMV Primary Screen (AID 1347085; calls by dose curve; tested in HEK293 reporter line; also: series mostly up to about 57 µM; nearly all actives have a fitted effect of over 80% in size)
[5] = target: Nucleoprotein (Lymphocytic choriomeningitis virus (strain Armstrong)) (UniProt P09992); assay: qHTS for Inhibitors of the Functional Ribonucleoprotein Complex (vRNP) of Lymphocytic Choriomeningitis Arenaviruses (LCMV): LCMV Primary Screen - GLuc reporter signal (AID 1347086; calls by dose curve; also: series mostly up to about 57 µM; nearly all actives have a fitted effect of over 70% in size)
[6] = qHTS of pediatric cancer cell lines to identify multiple opportunities for drug repurposing: Primary screen for TC32 cells (AID 1347089); also: nearly all actives have a fitted effect of over 60% in size
Summary of the method: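 Measured quantity: luminescence from CellTiter-Glo, reflecting metabolically active TC32 cells following 48 h of compound. Curves came straight from multi-point titrations, with 8 or 11 points in primary and 11 in confirmatory screening.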

[7] = qHTS of pediatric cancer cell lines to identify multiple opportunities for drug repurposing: Primary screen for DAOY cells (AID 1347090); also: nearly all actives have a fitted effect of over 55% in size; also: potency is read from the fitted curve at half-maximal effect
Summary of the method: (§1)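 Cell viability, CellTiter-Glo luminescence; 500-1,000 cells/well, 8- or 11-point titration, 48 h compound exposure at 37 degrees C, 5% CO2. Controls: DMSO neutral, bortezomib 2.3 µM final as positive.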

[8] = qHTS of pediatric cancer cell lines to identify multiple opportunities for drug repurposing: Primary screen for SJ-GBM2 cells (AID 1347091); also: potency is read from the fitted curve at half-maximal effect
Summary of the method: as §1

[9] = qHTS of pediatric cancer cell lines to identify multiple opportunities for drug repurposing: Primary screen for BT-37 cells (AID 1347094); also: potency is read from the fitted curve at half-maximal effect
Summary of the method: (§2)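 Plated cells (500-1,000 per well, growth media) were allowed to settle for 5 hours, treated with compound dilutions for 48 hours, then lysed with CellTiter-Glo for 15 min at room temperature before luminescence reading.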

[10] = qHTS of pediatric cancer cell lines to identify multiple opportunities for drug repurposing: Primary screen for NB-EBc1 cells (AID 1347095); also: potency is read from the fitted curve at half-maximal effect
Summary of the method: as §2

[11] = qHTS of pediatric cancer cell lines to identify multiple opportunities for drug repurposing: Primary screen for U-2 OS cells (AID 1347096); also: nearly all actives have a fitted effect of over 50% in size
Summary of the method: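 Cells (500-1,000/well) rested 5 h, then received compounds for 48 h; metabolically active cells were measured by CellTiter-Glo luminescence. Final concentrations spanned up to 46 µM (MIPE, 11-point) or 0.59 nM-46 µM (NPC, 8-point) in primary screens, 11-point in follow-ups.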

[12] = qHTS of pediatric cancer cell lines to identify multiple opportunities for drug repurposing: Primary screen for A673 cells (AID 1347092); also: nearly all actives have a fitted effect of over 45% in size; also: potency is read from the fitted curve at half-maximal effect
Summary of the method: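 Cells are plated, rested 5 h, dosed by pintool, incubated 48 h, then lysed with CellTiter-Glo and read by luminescence. DMSO is the neutral control; bortezomib at 2.3 uM final is the positive control.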

[13] = qHTS of pediatric cancer cell lines to identify multiple opportunities for drug repurposing: Primary screen for SK-N-MC cells (AID 1347093); also: potency is read from the fitted curve at half-maximal effect
Summary of the method: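 Metabolically active cells were quantified by ATP-dependent luminescence (CellTiter-Glo, 15 min at room temperature) following 48 h treatment. Cells had been plated at 500-1,000 per well and settled for 5 h beforehand.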

Chain of Nucleoprotein (Lymphocytic choriomeningitis virus (strain Armstrong)) (P09992 whole entry, looked up): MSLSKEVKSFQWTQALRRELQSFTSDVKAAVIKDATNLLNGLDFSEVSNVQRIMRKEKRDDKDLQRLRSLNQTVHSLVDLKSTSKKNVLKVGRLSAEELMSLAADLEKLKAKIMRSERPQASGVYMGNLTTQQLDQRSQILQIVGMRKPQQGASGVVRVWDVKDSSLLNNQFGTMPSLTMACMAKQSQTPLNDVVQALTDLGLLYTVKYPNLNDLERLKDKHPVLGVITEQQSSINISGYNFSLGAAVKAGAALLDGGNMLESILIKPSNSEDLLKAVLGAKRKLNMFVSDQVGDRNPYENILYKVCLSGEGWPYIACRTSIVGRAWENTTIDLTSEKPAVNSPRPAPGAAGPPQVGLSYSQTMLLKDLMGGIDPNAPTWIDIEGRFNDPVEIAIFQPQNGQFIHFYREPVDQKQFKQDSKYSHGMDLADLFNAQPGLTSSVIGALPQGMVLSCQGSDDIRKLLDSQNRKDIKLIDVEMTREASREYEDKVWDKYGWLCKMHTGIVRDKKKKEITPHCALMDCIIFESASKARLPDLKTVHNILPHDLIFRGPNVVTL

| SMILES | Potency [1] | Potency [2] | Potency [3] | Potency [4] | Potency [5] | Potency [6] | Potency [7] | Potency [8] | Potency [9] | Potency [10] | Potency [11] | Potency [12] | Potency [13] |
| --- | --- | --- | --- | --- | --- | --- | --- | --- | --- | --- | --- | --- | --- |
| CN(C)CCc1c[nH]c2cccc(O)c12 | inactive | inactive | inactive | inactive | inactive | inactive | inactive | inactive | inactive | inactive |  |  |  |
| CNC(C)Cc1ccc2c(c1)OCO2 (stereo not given) | inactive | inactive | inactive | inactive | inactive |  | 47.4 µM (active) | inactive | inactive | inactive | inactive |  |  |
| C#C[C@]1(O)CC[C@H]2[C@@H]3CCC4=CC(=O)CCC4=C3C=C[C@@]21CC | inactive | inactive | inactive | inactive | inactive | inactive |  | inactive |  | inactive | inactive |  |  |
| CN(C)C(=O)Oc1cc(OC(=O)N(C)C)cc(C(O)CNC(C)(C)C)c1 (stereo not given) | inactive | inactive |  | inactive | inactive | inactive | inactive | inactive | inactive | inactive | inactive | inactive | inactive |
| CCCCC(CC)COC(=O)C(C#N)=C(c1ccccc1)c1ccccc1 (stereo not given) |  | inactive |  |  |  |  |  |  |  |  |  |  |  |
| CCCCCCCCC(=O)NCc1ccc(O)c(OC)c1 | inactive | inactive | inactive | inactive | inactive | inactive |  | 0.001 µM (active) | 0.001 µM (active) | 0.001 µM (active) | inactive |  | 0.001 µM (active) |
| CC(Cc1ccccc1)NCc1ccccc1Cl (stereo not given) | inactive | inactive | inactive | inactive | inactive | inactive | inactive | inactive | inactive | inactive |  |  |  |
| C[C@]12Cc3nonc3C[C@@H]1CC[C@@H]1[C@@H]2CC[C@@]2(C)[C@H]1CC[C@]2(C)O | inactive | inactive |  | inactive | inactive | inactive | inactive |  |  |  | inactive |  |  |
| C[C@H](N)[C@H](O)c1ccc(O)c(O)c1 | inactive | inactive |  |  |  | inactive | inactive | inactive | inactive |  | inactive |  |  |
| Oc1ccc([C@H]2CNCc3c2ccc(O)c3O)cc1O | inactive | inactive | inactive | inactive | inactive | inactive |  | inactive | inactive | inactive | inactive |  |  |
| Nc1ccc(Cl)cc1C(=O)c1ccccc1F | inactive | inactive | inactive | inactive | inactive |  | inactive | inactive | inactive |  | inactive |  |  |
| CN1C(=O)[C@@H](NC(=O)c2cc3ccccc3[nH]2)N=C(c2ccccc2)c2ccccc21 | inactive | inactive | inactive | inactive | inactive | inactive |  |  | inactive | inactive |  | 6.68 µM (active) |  |
| C=CCOC(Cn1ccnc1)c1ccc(Cl)cc1Cl (stereo not given) | inactive | inactive | inactive | inactive | inactive | inactive | inactive | inactive | inactive | inactive |  |  | inactive |
| CC[C@H]1C[C@@H]2C[C@H]3c4[nH]c5ccc(OC)cc5c4CCN(C2)[C@@H]13 | inactive | inactive | inactive | inactive | inactive | inactive | 37.8 µM (active) | inactive |  | inactive | inactive |  |  |
| CC#C[C@]1(O)CC[C@H]2[C@@H]3C[C@H](C)C4=CC(=O)CC[C@]4(C)[C@H]3CC[C@@]21C | inactive | inactive | inactive | inactive | inactive | inactive | inactive |  |  |  | inactive | inactive | 23.7 µM (active) |
| CC(CC(C#N)(c1ccccc1)c1ccccc1)N(C)C (stereo not given) | inactive | inactive | inactive | inactive | inactive | inactive | inactive |  |  | inactive | inactive | inactive |  |
| CNC(=O)Oc1cccc2ccccc12 | inactive | inactive | inactive | inactive | inactive |  | inactive | inactive | inactive | inactive | inactive | inactive | inactive |
| C[C@]12C=CC(=O)C=C1CC[C@@H]1[C@@H]2CC[C@@]2(C)[C@H]1CC[C@]2(C)O | inactive | inactive | inactive | inactive | inactive | inactive | inactive |  | inactive |  | inactive |  |  |
| CCc1cccc2c(CCO)c[nH]c12 |  | inactive | inactive | inactive | inactive |  |  |  |  |  |  |  |  |
| CCN(CC)CCNC(C(=O)OCCC(C)C)c1ccccc1 (stereo not given) |  | inactive | inactive | inactive | inactive |  |  |  |  |  |  |  |  |
